# Reference: publication PMC7862700, “An all-to-all approach to the identification of sequence-specific readers for epigenetic DNA modifications on cytosine”
# Legend:
# Test in all cases: DAPPL (digital affinity profiling via proximity ligation, sequencing); 10 mM Tris-HCl pH 7.5, 50 mM NaCl, 1 mM DTT, 4% glycerol, room temperature, 30 min; GST-TFs on glutathione beads, 16-mer random dsDNA library, 0.1% formaldehyde crosslink after washing; high values mean tight binding
# Conditions in all cases: protein: recombinant; tags: N-terminal GST; dsDNA, one strand shown
# FLI1 = target: T1, FLI1 (Homo sapiens, UniProt Q01543 1-452)
# T1 sequence: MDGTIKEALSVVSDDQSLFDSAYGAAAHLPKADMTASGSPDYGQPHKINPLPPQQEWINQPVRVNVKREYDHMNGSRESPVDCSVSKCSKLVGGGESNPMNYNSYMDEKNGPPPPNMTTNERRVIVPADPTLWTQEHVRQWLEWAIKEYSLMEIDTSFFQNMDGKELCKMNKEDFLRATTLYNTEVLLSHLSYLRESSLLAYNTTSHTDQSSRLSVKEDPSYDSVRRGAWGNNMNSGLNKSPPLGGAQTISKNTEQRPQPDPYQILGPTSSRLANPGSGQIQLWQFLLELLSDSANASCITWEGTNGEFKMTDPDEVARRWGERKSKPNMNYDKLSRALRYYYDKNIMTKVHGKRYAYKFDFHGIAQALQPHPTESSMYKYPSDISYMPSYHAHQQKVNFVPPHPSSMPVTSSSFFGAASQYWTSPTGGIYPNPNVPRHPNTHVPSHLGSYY
# Method in brief: (§1)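 Binding signal is defined as a hexamer's read frequency for one factor over its frequency for the tag-only sample. To obtain reads, GST-fused human transcription factors were expressed in yeast, captured on glutathione beads, barcoded with DNA and pooled with that sample. Pools met 200 nmole of a 16-mer random double-stranded DNA library in Tris/NaCl/DTT/glycerol buffer for 30 min at room temperature before washing, 0.1% formaldehyde crosslinking, proximity ligation (BsaI/T4 ligase, 1 h, 37 °C), PCR and Illumina NextSeq500 sequencing.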
# ELK1 = target: T2, ELK1 (Homo sapiens, UniProt P19419 1-428)
# T2 sequence: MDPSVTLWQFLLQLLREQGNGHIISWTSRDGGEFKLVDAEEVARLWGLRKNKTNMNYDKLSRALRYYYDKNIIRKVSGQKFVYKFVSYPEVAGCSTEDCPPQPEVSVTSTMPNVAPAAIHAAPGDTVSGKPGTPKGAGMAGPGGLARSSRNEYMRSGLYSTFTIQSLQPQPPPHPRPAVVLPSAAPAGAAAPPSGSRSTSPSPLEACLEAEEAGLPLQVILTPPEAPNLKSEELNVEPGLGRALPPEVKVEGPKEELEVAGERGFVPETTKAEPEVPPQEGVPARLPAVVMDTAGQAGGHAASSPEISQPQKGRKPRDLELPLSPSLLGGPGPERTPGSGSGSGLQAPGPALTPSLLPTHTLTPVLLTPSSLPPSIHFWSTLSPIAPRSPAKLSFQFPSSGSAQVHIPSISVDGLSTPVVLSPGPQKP
# Method in brief: as §1
# GABPA = target: T3, GABPA (Homo sapiens, UniProt Q06546 1-454)
# T3 sequence: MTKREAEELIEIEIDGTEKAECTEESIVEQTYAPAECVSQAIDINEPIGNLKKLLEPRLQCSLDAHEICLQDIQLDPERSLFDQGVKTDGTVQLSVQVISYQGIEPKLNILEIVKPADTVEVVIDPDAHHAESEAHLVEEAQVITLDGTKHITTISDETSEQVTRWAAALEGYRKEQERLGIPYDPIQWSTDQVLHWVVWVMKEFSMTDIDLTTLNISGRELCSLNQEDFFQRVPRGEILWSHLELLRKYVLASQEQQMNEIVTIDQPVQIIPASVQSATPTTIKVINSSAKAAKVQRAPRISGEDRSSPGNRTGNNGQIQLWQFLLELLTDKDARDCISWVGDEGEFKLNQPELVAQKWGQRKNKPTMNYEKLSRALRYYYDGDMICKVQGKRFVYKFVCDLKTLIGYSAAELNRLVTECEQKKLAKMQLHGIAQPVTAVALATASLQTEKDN
# Method in brief: as §1
# ELF1 = ELF1 (Homo sapiens, UniProt P32519 1-619)
# ELF1, sequence (P32519 whole entry): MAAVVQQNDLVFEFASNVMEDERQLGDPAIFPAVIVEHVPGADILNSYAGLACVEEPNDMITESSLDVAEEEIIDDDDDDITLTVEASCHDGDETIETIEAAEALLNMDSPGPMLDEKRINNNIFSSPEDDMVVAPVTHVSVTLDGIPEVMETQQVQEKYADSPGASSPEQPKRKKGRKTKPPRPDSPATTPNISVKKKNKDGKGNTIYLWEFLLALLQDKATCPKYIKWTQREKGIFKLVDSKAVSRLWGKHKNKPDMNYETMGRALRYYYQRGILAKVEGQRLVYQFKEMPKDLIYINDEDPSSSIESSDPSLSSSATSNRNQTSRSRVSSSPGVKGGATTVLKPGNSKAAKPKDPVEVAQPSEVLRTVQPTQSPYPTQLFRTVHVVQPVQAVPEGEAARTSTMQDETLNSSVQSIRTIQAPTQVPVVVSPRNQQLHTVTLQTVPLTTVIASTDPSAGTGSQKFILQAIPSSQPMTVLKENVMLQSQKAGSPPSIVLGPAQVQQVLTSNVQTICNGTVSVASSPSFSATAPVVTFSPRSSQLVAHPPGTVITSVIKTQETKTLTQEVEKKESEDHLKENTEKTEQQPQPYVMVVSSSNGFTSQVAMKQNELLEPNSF
# Method in brief: as §1
# EHF = target: T4, EHF (Homo sapiens, UniProt Q9NZC4 1-300)
# T4 sequence: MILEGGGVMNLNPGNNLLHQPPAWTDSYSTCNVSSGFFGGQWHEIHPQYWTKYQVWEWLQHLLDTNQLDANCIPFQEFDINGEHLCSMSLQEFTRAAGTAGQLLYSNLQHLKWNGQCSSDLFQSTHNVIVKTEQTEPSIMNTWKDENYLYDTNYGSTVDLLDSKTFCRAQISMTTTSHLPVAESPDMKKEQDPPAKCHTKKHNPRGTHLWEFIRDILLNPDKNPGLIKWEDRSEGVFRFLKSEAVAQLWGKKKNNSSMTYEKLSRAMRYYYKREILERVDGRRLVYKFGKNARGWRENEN
# Method in brief: as §1
# SPI1 = SPI1 (Homo sapiens, UniProt P17947 1-270)
# Method in brief: as §1
# SPIB = SPIB (Homo sapiens, UniProt Q01892 1-262)
# SPIB, sequence (Q01892 whole entry): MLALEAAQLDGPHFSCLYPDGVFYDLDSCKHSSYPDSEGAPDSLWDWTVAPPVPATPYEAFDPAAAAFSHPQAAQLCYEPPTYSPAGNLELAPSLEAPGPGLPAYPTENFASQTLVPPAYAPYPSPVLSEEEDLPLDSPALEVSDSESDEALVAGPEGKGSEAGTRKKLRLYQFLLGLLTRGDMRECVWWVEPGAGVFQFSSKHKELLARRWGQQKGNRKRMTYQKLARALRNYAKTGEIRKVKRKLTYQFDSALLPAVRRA
# Method in brief: as §1
# ELK3 = target: T5, ELK3 (Homo sapiens, UniProt P41970 1-407)
# T5 sequence: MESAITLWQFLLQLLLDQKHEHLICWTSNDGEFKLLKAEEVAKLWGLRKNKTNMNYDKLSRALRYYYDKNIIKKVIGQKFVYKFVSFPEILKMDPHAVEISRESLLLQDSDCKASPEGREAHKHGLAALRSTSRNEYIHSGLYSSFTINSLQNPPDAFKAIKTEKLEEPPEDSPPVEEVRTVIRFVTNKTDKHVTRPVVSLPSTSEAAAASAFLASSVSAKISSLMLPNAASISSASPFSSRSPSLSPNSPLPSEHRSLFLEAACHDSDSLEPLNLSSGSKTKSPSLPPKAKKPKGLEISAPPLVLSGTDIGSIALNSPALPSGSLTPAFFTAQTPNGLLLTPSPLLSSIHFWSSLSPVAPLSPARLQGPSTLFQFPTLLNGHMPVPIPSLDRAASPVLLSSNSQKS
# Method in brief: as §1
# FEV = target: T6, FEV (Homo sapiens, UniProt Q99581 1-238)
# T6 sequence: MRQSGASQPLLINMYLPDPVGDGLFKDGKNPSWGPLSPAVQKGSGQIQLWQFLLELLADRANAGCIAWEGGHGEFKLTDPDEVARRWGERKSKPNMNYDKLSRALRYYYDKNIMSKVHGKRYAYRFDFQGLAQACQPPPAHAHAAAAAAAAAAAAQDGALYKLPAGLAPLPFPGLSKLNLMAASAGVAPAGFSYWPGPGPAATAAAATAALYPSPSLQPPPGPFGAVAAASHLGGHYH
# Method in brief: as §1
# ETV5 = ETV5 (Homo sapiens, UniProt P41161 1-510)
# ETV5, sequence (P41161 whole entry): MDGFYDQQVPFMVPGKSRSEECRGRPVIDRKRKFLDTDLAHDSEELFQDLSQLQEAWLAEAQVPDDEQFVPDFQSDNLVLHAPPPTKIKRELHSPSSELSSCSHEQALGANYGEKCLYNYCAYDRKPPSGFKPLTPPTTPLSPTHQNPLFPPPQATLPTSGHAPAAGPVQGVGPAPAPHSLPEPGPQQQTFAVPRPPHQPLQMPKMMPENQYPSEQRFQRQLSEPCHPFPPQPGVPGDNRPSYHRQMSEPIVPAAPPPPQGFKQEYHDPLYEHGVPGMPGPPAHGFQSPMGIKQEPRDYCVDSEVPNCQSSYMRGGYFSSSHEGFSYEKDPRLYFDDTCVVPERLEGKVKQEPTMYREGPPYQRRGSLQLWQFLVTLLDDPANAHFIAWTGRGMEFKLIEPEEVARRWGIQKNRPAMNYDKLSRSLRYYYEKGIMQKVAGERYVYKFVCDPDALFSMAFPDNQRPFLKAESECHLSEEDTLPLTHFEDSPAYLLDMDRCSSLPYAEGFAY
# Method in brief: as §1
# SPIC = target: T7, SPIC (Homo sapiens, UniProt Q8N5J4 1-248)
# T7 sequence: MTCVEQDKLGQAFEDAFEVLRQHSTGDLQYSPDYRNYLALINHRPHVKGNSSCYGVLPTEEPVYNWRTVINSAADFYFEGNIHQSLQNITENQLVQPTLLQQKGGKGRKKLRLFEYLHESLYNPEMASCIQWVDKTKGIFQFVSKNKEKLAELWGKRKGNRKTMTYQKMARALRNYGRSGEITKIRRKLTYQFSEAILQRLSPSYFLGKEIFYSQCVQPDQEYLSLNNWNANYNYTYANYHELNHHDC
# Method in brief: as §1
# ELF4 = ELF4 (Homo sapiens, UniProt Q99607 1-663)
# ELF4, sequence (Q99607 whole entry): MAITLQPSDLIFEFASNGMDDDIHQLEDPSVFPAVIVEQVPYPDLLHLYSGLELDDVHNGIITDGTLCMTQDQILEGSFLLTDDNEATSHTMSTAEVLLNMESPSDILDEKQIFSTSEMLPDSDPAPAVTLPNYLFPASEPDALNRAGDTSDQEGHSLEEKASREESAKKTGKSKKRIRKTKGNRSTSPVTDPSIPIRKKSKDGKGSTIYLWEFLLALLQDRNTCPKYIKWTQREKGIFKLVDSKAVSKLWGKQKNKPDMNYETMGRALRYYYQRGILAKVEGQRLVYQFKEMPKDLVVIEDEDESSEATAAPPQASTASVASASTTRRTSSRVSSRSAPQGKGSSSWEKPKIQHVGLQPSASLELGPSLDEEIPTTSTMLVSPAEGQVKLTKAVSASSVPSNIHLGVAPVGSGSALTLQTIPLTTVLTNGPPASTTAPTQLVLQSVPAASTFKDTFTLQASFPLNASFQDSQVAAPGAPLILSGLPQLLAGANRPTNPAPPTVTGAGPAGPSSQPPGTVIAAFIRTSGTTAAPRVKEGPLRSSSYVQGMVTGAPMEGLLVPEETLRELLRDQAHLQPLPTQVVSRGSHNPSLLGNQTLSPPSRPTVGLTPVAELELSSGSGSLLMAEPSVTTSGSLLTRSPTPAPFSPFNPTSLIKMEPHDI
# Method in brief: as §1
# ELK4 = target: T8, ELK4 (Homo sapiens, UniProt P28324-2 1-405)
# T8 sequence: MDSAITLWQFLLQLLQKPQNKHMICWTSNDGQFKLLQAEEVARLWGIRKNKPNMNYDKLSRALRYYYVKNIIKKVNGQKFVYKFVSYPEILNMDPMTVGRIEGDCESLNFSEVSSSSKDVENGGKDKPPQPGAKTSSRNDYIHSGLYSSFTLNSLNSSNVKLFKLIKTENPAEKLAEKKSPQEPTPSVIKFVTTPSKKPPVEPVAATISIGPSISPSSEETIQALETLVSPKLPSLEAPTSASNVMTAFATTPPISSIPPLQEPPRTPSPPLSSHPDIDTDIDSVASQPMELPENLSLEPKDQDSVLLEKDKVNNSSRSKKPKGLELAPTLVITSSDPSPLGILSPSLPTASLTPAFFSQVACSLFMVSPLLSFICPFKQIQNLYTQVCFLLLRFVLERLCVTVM
# Method in brief: as §1
# ELF3 = target: T9, ELF3 (Homo sapiens, UniProt P78545 1-371)
# T9 sequence: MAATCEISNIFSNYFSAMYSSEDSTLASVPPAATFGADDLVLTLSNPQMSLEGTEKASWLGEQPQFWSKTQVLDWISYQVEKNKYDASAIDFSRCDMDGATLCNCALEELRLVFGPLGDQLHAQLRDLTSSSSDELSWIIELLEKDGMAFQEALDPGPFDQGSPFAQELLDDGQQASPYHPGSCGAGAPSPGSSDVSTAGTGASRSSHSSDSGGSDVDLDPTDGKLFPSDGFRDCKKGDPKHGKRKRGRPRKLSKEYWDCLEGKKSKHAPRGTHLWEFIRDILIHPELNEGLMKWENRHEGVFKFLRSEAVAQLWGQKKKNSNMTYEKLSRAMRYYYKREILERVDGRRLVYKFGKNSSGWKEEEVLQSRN
# Method in brief: as §1
# CRX = CRX (Homo sapiens, UniProt O43186 1-299)
# CRX, sequence (O43186 whole entry): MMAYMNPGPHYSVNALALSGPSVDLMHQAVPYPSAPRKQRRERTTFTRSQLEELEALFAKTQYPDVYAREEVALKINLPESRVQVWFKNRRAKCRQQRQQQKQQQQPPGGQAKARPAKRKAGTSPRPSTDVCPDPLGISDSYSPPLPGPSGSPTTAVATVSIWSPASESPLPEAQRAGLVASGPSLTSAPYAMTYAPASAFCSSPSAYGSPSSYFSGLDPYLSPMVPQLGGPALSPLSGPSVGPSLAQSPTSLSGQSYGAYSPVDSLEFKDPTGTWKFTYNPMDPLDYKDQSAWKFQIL
# Method in brief: as §1
# ETV1 = ETV1 (Homo sapiens, UniProt P50549 1-477)
# ETV1, sequence (P50549 whole entry): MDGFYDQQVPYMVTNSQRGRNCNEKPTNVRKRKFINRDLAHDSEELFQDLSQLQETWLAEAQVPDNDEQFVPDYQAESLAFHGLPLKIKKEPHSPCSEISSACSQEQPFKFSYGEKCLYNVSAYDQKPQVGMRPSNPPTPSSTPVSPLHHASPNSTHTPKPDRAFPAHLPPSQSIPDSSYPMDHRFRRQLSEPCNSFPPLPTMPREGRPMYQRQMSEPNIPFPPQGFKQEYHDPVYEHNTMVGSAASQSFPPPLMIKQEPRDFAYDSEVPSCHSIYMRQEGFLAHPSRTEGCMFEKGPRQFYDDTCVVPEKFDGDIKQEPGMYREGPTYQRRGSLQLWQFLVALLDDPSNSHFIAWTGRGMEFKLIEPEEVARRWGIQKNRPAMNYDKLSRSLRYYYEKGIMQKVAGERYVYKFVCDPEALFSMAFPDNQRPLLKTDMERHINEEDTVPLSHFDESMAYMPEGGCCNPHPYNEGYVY
# Method in brief: as §1
# ERG = target: T10, ERG (Homo sapiens, UniProt P11308 1-479)
# T10 sequence: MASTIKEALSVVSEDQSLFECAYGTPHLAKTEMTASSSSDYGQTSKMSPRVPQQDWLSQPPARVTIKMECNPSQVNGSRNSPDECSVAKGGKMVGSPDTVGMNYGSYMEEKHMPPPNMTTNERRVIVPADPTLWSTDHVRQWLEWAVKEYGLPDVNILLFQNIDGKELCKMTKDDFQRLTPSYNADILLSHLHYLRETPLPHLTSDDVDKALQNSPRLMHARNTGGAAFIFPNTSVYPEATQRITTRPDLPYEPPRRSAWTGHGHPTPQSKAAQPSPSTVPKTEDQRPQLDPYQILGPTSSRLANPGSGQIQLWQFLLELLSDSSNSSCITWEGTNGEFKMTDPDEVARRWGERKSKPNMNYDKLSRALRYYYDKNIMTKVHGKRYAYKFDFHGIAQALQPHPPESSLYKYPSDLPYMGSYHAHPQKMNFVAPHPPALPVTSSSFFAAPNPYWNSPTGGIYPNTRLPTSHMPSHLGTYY
# Method in brief: as §1
# ETV2 = target: T11, ETV2 (Homo sapiens, UniProt O00321 1-342)
# T11 sequence: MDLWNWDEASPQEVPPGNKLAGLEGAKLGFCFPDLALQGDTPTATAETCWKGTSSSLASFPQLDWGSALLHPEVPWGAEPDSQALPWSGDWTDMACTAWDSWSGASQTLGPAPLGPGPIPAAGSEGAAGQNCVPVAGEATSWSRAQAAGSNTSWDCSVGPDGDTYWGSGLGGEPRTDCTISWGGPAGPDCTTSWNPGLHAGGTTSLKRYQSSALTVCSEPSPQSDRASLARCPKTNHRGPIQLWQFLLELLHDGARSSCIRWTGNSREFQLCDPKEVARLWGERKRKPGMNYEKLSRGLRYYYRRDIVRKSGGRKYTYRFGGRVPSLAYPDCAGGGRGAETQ
# Method in brief: as §1
Sequence,binding signal (FLI1),binding signal (ELK1),binding signal (GABPA),binding signal (ELF1),binding signal (EHF),binding signal (SPI1),binding signal (SPIB),binding signal (ELK3),binding signal (FEV),binding signal (ETV5),binding signal (SPIC),binding signal (ELF4),binding signal (ELK4),binding signal (ELF3),binding signal (CRX),binding signal (ETV1),binding signal (ERG),binding signal (ETV2)
TTGGGT,"1.02 fold enrichment (6-mer frequency, TF over GST control)","1.13 fold enrichment (6-mer frequency, TF over GST control)","1.22 fold enrichment (6-mer frequency, TF over GST control)","1.09 fold enrichment (6-mer frequency, TF over GST control)","1.04 fold enrichment (6-mer frequency, TF over GST control)","1.02 fold enrichment (6-mer frequency, TF over GST control)","1.05 fold enrichment (6-mer frequency, TF over GST control)","1.16 fold enrichment (6-mer frequency, TF over GST control)","1.07 fold enrichment (6-mer frequency, TF over GST control)","1.04 fold enrichment (6-mer frequency, TF over GST control)","1.07 fold enrichment (6-mer frequency, TF over GST control)","1.08 fold enrichment (6-mer frequency, TF over GST control)","1.09 fold enrichment (6-mer frequency, TF over GST control)","1.14 fold enrichment (6-mer frequency, TF over GST control)","1.07 fold enrichment (6-mer frequency, TF over GST control)","1.06 fold enrichment (6-mer frequency, TF over GST control)",–,–
TGGTCC,"1.25 fold enrichment (6-mer frequency, TF over GST control)","1.23 fold enrichment (6-mer frequency, TF over GST control)","1.18 fold enrichment (6-mer frequency, TF over GST control)","1.35 fold enrichment (6-mer frequency, TF over GST control)","1.26 fold enrichment (6-mer frequency, TF over GST control)","1.18 fold enrichment (6-mer frequency, TF over GST control)","1.32 fold enrichment (6-mer frequency, TF over GST control)","1.15 fold enrichment (6-mer frequency, TF over GST control)","1.12 fold enrichment (6-mer frequency, TF over GST control)","1.23 fold enrichment (6-mer frequency, TF over GST control)","1.32 fold enrichment (6-mer frequency, TF over GST control)","1.22 fold enrichment (6-mer frequency, TF over GST control)","1.29 fold enrichment (6-mer frequency, TF over GST control)",–,–,"1.2 fold enrichment (6-mer frequency, TF over GST control)","1.26 fold enrichment (6-mer frequency, TF over GST control)","1.23 fold enrichment (6-mer frequency, TF over GST control)"
